Compound activity: PubChem, National Center for Advancing Translational Sciences (NCATS)
Vaccinia mCherry = qHTS for Stage-Specific Inhibitors of Vaccinia Orthopoxvirus: mCherry Reporter Primary qHTS; Vaccinia virus mCherry reporter infection, fluorescence; Potency, µM (top dose mostly 36.5 µM), for inactives: top-dose activity change, negative = inhibition, most hits filed as inhibitors; 310,000 compounds, 0.63% hits; AID 720579, 2013; calls by dose curve; tested in A549 cells; note: nearly all actives have a fitted effect of over 35% in size
FMDV antiviral = High Throughput Screening for Foot and Mouth Disease Virus Antivirals; FMDV antiviral cell-based qHTS; Potency, µM (highest dose often 57.9 µM), without a hit: top-dose activity change, negative = inhibition, actives largely listed as inhibitors; 410,000 compounds, 1.2% hits; AID 1159524, 2015; calls by dose curve; tested in HEK293T cells; note: read-out not given here; nearly all actives have a fitted effect of over 45% in size
Vaccinia Venus = qHTS for Stage-Specific Inhibitors of Vaccinia Orthopoxvirus: Venus Reporter Primary qHTS; Potency, µM (highest dose often 36.5 µM), for the others: at the top dose activity change, negative = inhibition, most hits filed as inhibitors; Vaccinia virus Venus reporter expression, fluorescence; 330,000 compounds, 0.46% hits; calls by dose curve; tested in A549 cells; note: nearly all actives have a fitted effect of over 30% in size
Sm TGR inh = qHTS Assay for the Inhibitors of Schistosoma Mansoni Peroxiredoxins. Potency, µM (highest dose often 114 µM), for inactives: top-dose activity change, negative = inhibition, most hits filed as inhibitors. 360,000 compounds, 3% hits. AID 485364, 2010. purified TGR, DTNB reduction, TNB absorbance 405 nm; active = well fitted inhibition curve with a large enough effect; inconclusive = small, poorly fitted or top-dose-only effect; inactive = no such curve, though single readings can be large or run the other way; note: nearly all actives have a fitted effect of over 60% in size
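Kinetic colorimetric format: TGR-catalysed, NADPH-driven DTNB reduction monitored via TNB absorbance. Enzyme dispensed at 20 nM; compound exposure 15 min at room temperature before reaction start.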
LASV entry inh = qHTS for Inhibitors of binding or entry into cells for Lassa Virus. 300,000 compounds, 1.2% hits. Potency, µM (doses to about 37.9 µM), for inactives: at the highest dose activity change, negative = inhibition, hits mostly inhibitors. Lassa virus pseudotype entry inhibition, cell reporter. AID 540256, 2011; calls by dose curve; tested in HEK293 cells; note: nearly all actives have a fitted effect of over 50% in size
Marburg entry inh = qHTS for inhibitors of binding or entry into cells for Marburg Virus | Marburg virus pseudotyped entry inhibition, cell reporter | Potency, µM (top dose mostly 37.8 µM), inactives show at the top dose activity change, negative = inhibition, hits mostly inhibitors | 300,000 compounds, 1.8% hits; calls by dose curve; tested in HEK293 cells
An asterisk follows results filed as active; i = inactive; ? = inconclusive; / = not tested or not shown; ! = not active in a repeat; [ ] = remark or other dose. Compounds with a hit are over-represented: about 5.4% of the library has one in this group of screens. % is set by controls: 0 for no effect and ±100 for the full control effect; potency is the fitted concentration of half-maximal effect.

SMILES	Vaccinia mCherry	FMDV antiviral	Vaccinia Venus	Sm TGR inh	LASV entry inh	Marburg entry inh
Cn1c(O)c(/C=C2\N=c3ccccc3=C2CCNC(=S)NC2CC2)c(=O)n(C)c1=O	i	13µM*	7%	5.6µM*	-9%[46.1 µM]	7%[46.1 µM]
Cc1cc(=O)[nH]c2nc(N)ccc12	-13%	/	-3%	/	/	/
CN(C)C=C1C(=O)N(C2CCCCC2)C(=O)N(C2CCCCC2)C1=O	/	18µM*	?	-34%	?	-23%
CCn1ccc2c(OCC(=O)Nc3ccccc3C(F)(F)F)cccc2c1=O	i	32µM*	-27%	8%	?	/
Cc1c(C(=O)NN)nn(-c2ccc(Cl)cc2)c(=O)c1C#N	i	13µM*	-4%	-14%	-23%	?
COc1ccc(-c2nnc(SCC(=O)N3CCCC3)o2)cc1	7%	45%	-2%	0%	0%	?
COC(=O)c1c(NC(=O)CN2CCC3(O)CCCCC3C2c2cc(OC)ccc2OC)sc(C)c1C (centres undefined)	-10%	?	?	0%	7.9µM*	15µM*
COC(=O)c1sc2ccccc2c1NC(=O)c1ccc(S(=O)(=O)N2CC(C)CC(C)C2)cc1 (centres undefined)	-8%	-10%	-6%	0%	-19%	26%
COc1cc(/C=C/c2ccc(O)cc2)cc(OC)c1	27%	28%	9%	0%	/	/
CC1(c2nnc(Cc3ccccc3)o2)CC(c2ccc([N+](=O)[O-])cc2)=NO1 (centres undefined)	-6%	?	-10%	6.3µM*	/	/
Cc1ccc(S(=O)(=O)c2cn(CC(=O)Nc3ccc(F)cc3)c3cc4c(cc3c2=O)OCO4)cc1	-10%	-7%	-9%	-6%	6%[46.1 µM]	20%[46.1 µM]
Cc1cc(NC(=O)C2(C)CCN2C(C)C)c2ccccc2n1 (centres undefined)	1%	-18%	-5%	/	/	/
CCOC(=O)C1=C(C)N=C2SC(C(=O)OC)=CC(=O)N2C1c1ccc(OC)cc1 (centres undefined)	-12%	14µM*	2%	4%	/	-27%[46.1 µM]
CCNC(=S)Nc1cccc(S(=O)(=O)Nc2ccccc2OC)c1	-20%	-6%	-21%	1.8µM*	-38%[46.1 µM]	0%[46.1 µM]
Cc1oc(-c2cccc(NC(=O)c3ccccn3)c2)nc1CNC(=O)c1cc(F)c(F)cc1F	-18%	29%	-2%	/	/	/
CC(=O)N1c2ccccc2C(=O)C1N1CCN(c2cccc(Cl)c2)CC1 (centres undefined)	-19%	-14%	-9%	4%	-12%[46.1 µM]	/
COC1=C(c2ccccc2)C(=O)c2ccccc2C1=O	-24%	?	-8%	-32%	-17%	4%
CCc1ccccc1NC(=O)c1cc(S(=O)(=O)N2CCCc3ccccc32)ccc1F	-8%	?	-11%	14%	-1%[46.1 µM]	/
Cc1ccc(/C=C/C(=O)Nc2nnc(C)s2)o1	-5%	36%	5%	?	19%	25%
COc1ccc(NC(=O)C2C3C=CC(C3)C2C(=O)NCc2ccco2)c(OC)c1 (centres undefined)	/	2%	-1%	-22%	-1%	?
C=C1CCC[C@]2(C)C[C@H]3OC(=O)C(CNCC(OC)OC)[C@H]3CC12 (some centres undefined)	4.5µM*	-12%	?	-20%	20%[46.1 µM]	4%[46.1 µM]
C#CCNC(=O)C1=C[C@@H](c2ccc(Br)cc2)C[C@@H](OCCCCO)O1	-14%	-5%	-12%	0%	/	/
COc1ccc(C(=O)C[n+]2cn(C(F)F)c3ccccc32)c(F)c1	-11%	17%	-16%	10µM*	23%	3%[46.1 µM]
CCc1nc2c(OCCC3CCCCC3)cccn2c1N(C)C(=O)c1cccs1	-3%	28µM*	-23%	/	/	/
COc1ccc(CCNc2ncnc3sc(C)cc23)cc1OC	?	32µM*	-17%	-16%	?	?
COc1cccc(-c2ccnc(-n3ncc(C(=O)NCC(C)(C)CN(C)C)c3C)n2)c1	-14%	-13%	-11%	/	/	/
C#CCCCON=C1C[C@@H](O)[C@H](O)[C@H]2[C@@H]3C(=O)N(c4ccc(F)cc4F)C(=O)[C@@H]3CC[C@@H]12	/	/	/	/	/	-8%[14.2 µM]
COc1ccc2c(c1)c(CC(=O)Nc1nnc(C3CC3)s1)c(C)n2C(=O)c1ccc(Cl)cc1	?	5%	-10%	-20%	?	3.2µM*
